# Test results published in PubChem BioAssay AID2716 (Broad Institute, 2010).
# Out of some 320,000 compounds screened, about 3,300 (1%) were called active. Only a selection was taken, and actives are over-represented in it overall. A number with no mark means an inactive call.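 The calls were made as follows: active = every valid replicate shows activation above 250% relative to neutral control wells; inactive = the rest, any valid replicate at or below 250%.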
# Assay: restored growth of temperature-sensitive Mot1-301 yeast – S. cerevisiae, ATP luminescence, 38.5C, SUMOylation pathway inhibitor project, primary screen (AID 2716);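 also: OY570 slx delta 5 strain wells were the positive control but not used for scaling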
# Details: S. cerevisiae Mot1-301 growth rescue, at 18.8 µM, stronger effect = higher value, percent above DMSO median, 100 means doubled
row,Compound,growth rescue
1,N#C/C(=C(\O)CCl)c1nnc2n1CCCCC2,10%
2,C/C(CC(O)(/C=N/O)c1ccccc1)=N\O (stereo unspecified),0.714%
3,Cc1sc2ncnc(Sc3nc4ccccc4s3)c2c1C,512% (active)
4,O=C(NCC(=O)N(c1ccccc1)C(C(=O)NCC1CCCO1)c1ccccc1)c1cccs1 (stereo unspecified),679% (active)
5,COc1ccc(CNS(=O)(=O)c2ccc(NC(=O)N3CCCCC3)cc2)cc1,1.4%
6,Cc1ccc2c(c1)N(CC(=O)NCC1CCCO1)C(=O)CO2 (stereo unspecified),346% (active)
7,COc1ccc(N(C)S(=O)(=O)c2cccc3nsnc23)cc1,-12.6%
8,Cc1nc(-c2nnc(SCC(=O)Nc3cc(C(F)(F)F)cc(C(F)(F)F)c3)n2C)cs1,16.5%
9,Cc1ccc(S(=O)(=O)N(CC(=O)NCCSC2CCCCC2)c2ccccc2F)cc1,1.9%
10,Cc1c(C(N)=O)sc2ncn(CCOc3ccccc3)c(=O)c12,-2.19%
11,Cc1cc(C)nc(SCc2nnc(SCC(=O)Nc3ncc(C)s3)n2Cc2ccco2)n1,-12%
12,COc1cccc(/C=N/NC(=O)C(=O)N2CCCC2)c1,11%
13,CC(C)C(NC(=O)c1c(F)cccc1F)C(=O)NNC(=O)c1ccccc1 (stereo unspecified),-1.01%
14,Cc1cc(C)nc(N/N=C/c2ccc([N+](=O)[O-])o2)n1,-7.8%
15,COc1cccc2cc(C(=O)N(C)C)c(=O)oc12,0.334%
16,COC(=O)Cn1cc(/C=C/[N+](=O)[O-])c2ccccc21,5.69%
17,O=S(=O)(c1ccc(SCc2ccc(Br)cc2)nc1)N1CCOCC1,0.526%
18,CC(C)CCNC(=O)Cn1c(=O)oc2cc(S(=O)(=O)N3CC(C)CC(C)C3)ccc21 (stereo unspecified),608% (active)
19,CCCCNC(=O)c1ccccc1NC(=O)c1ccccc1N(C)S(C)(=O)=O,-4.15%
20,C=Cn1c(C(=O)O)ccc1-c1ccc(OC)cc1,6.91%
21,CNS(=O)(=O)c1ccc(NC(=O)Nc2ccc3c(c2)OCO3)cc1,-8%
22,O=C(NCCN1CCOCC1)c1cccc(S(=O)(=O)Nc2ccc(F)cc2)c1,18.1%
23,CCCc1[nH]nc2c1C(C1CC=CCC1)C(C#N)=C(N)O2 (stereo unspecified),4.92%

row,Compound,growth rescue
1,COCCNC(=O)C(c1ccc(O)cc1)N(C(=O)CCC(=O)Nc1nccs1)c1ccc(C)cc1 (stereo unspecified),-11.3%
2,COCCCNC(=O)C1CCC(CNS(=O)(=O)c2ccc(OC)cc2)CC1 (stereo unspecified),-13.1%
3,O=S(=O)(NCCc1ccc(F)cc1)c1cccc2cccnc12,-5.12%
4,Cc1ccc(C(=O)OCC(=O)N2CCCCCC2)cc1S(=O)(=O)N1CCOCC1,6.73%
5,COc1ccc(-c2[nH]nc3c2C(c2ccncc2)C(C#N)=C(N)O3)cc1 (stereo unspecified),577% (active)
6,Cc1cc(C)cc(C(=O)NC2C(=O)N3C(C(=O)O)=C(CSc4nnc(C)s4)CSC23)c1 (stereo unspecified),-7.63%
7,Cc1ccc(NC(=O)Nc2cccnc2)cc1,-4.18%
8,Cc1sc2nc(CSCC(=O)Nc3c(Cl)cccc3Cl)[nH]c(=O)c2c1C,2.95%
9,COc1cccc(/C=C(/CC(=O)Nc2ccc(N3CCOCC3)cc2)c2nc3ccccc3s2)c1,766% (active)
10,N#CCCN1CCN(S(=O)(=O)c2ccc(S(=O)(=O)NC3CCCCC3)cc2)CC1,111%
11,CCN(CC)CCNCc1ccc(OCc2ccc(Cl)nc2)c(OC)c1,-8.12%
12,C=C(Cl)COC(=O)C1C2C=CC(C2)C1C(=O)O (stereo unspecified),885% (active)
13,Cc1cc(C)c2nc(-c3cccnc3)cc(C(=O)Nc3ccc(S(=O)(=O)Nc4onc(C)c4C)cc3)c2c1,404% (active)
14,O=C(NCC#CCSc1nnc(-c2cccc3ccccc23)o1)c1cccs1,-7.8%
15,CCc1cccc(NC(=O)C2CCCN(S(=O)(=O)c3ccc4[nH]c(=O)ccc4c3)C2)c1 (stereo unspecified),-9.11%
16,COC(=O)c1cc(NC2c3ccccc3C(=O)N2c2ccc(Cl)cn2)cc(C(=O)OC)c1 (stereo unspecified),-1.41%
17,Cc1ccc(-n2c(SCC(=O)NCCC3=CCCCC3)nc3n[nH]c(C)c3c2=N)cc1Cl,4.94%
18,COC(=O)c1sccc1NC(=O)CC1C(=O)NCCN1C(=O)Nc1ccc(F)cc1F (stereo unspecified),848% (active)
19,CCOC(=O)c1ccccc1N1C(=O)C2Sc3[nH]c(=O)sc3C(/C=C/c3ccccc3)C2C1=O (stereo unspecified),0.0979%
20,CCCn1nc(C(=O)NNC(=O)CCOc2ccccc2OCC)c2ccccc2c1=O,2.71%
21,CC(=O)c1ccc(N2CCN(C(=O)c3ccc4nc[nH]c4c3)CC2)cc1,10.1%
22,COc1cccc(CNC(=O)CCCC(=O)Nc2cccc([N+](=O)[O-])c2)c1,-7.72%
23,CCOc1cnc(-c2c(-c3ccccc3Cl)noc2C)o1,675% (active)

row,Compound,growth rescue
1,CCCSc1nc2c(c(=O)n(C)c(=O)n2C)n1Cc1ccc(C)cc1,-26.2%
2,CCOc1ccc(Oc2nc(C)cc(OC)n2)nn1,-10.1%
3,COCCCN1C(=O)c2ccc(C(=O)OCC(=O)NCc3ccccc3OC)cc2C1=O,-4.61%
4,Cc1cc(NC(=O)CSCC(=O)NC(C)c2ccccc2)no1 (stereo unspecified),4.77%
5,O=C(O)CCCCCCCCCC[n+]1ccccc1,17.1%
6,CCN(CC)C(=O)CSc1nnc(CNc2ccc(F)cc2)n1Cc1ccco1,543% (active)
7,Cc1c(Cl)c([N+](=O)[O-])nn1CCCC(=O)NC(C)c1ccccc1 (stereo unspecified),3.65%
8,Cc1ccc2nc(-c3ccc(NC(=O)CN(C)S(=O)(=O)c4ccccc4)cc3)sc2c1,574% (active)
9,CCCCNS(=O)(=O)c1ccc(S(=O)(=O)n2cnc3ccccc32)cc1,-2.08%
10,COc1ccccc1Nc1nnc(SC(C)C(=O)NC2CC2)s1 (stereo unspecified),-11.6%
11,COc1cccc(CN(C)CC(=O)NCc2ccccc2Cl)c1OC,10.7%
12,COc1ccc(C(C#N)(CC(=O)O)c2cnccn2)cc1OC (stereo unspecified),-15.4%
13,COc1ccc(CCNC(=O)CCC(=O)NC2CCCCC2)cc1OC,26.5%
14,Cc1ccc(N2C(=O)C3N=NN(CC(=O)N4N=C(c5cccc6ccccc56)CC4c4ccccc4)C3C2=O)cc1 (stereo unspecified),376% (active)
15,CC(C)N(C(=O)CSc1nc(COc2ccccc2)nc2ccccc12)C(C)C,-2%
16,CCOC(=O)C1(Cc2cccc(OC)c2)CCCN(S(=O)(=O)c2cccnc2)C1 (stereo unspecified),568% (active)
17,Cc1ccc(S(=O)(=O)NC2CCCCCC2)cc1,297% (active)
18,CN(C)Cc1c(C#N)c2ccccc2n1C,63.2%
19,O=C(NCCN1CCOCC1)/C(=C/c1ccc(F)cc1)NC(=O)c1ccccc1,93.9%
20,CN(c1ccccc1)S(=O)(=O)c1ccc(C(=O)N2CCN(c3ccccc3Cl)CC2)cc1,19.5%
21,CN(NC(=O)c1ccccc1)c1nc2ccccc2nc1C(F)(F)F,29.8%
22,COc1ccccc1NS(=O)(=O)c1ccc(C)c(C(=O)NNC(=O)c2csc(N3CCOCC3)n2)c1,6.56%
23,Cc1onc(-c2ccccc2Cl)c1C(=O)OCc1nnc(-c2ccccc2)o1,0.31%

row,Compound,growth rescue
1,O=C(NCCc1ccco1)c1ccc(OCc2cn3ccccc3n2)cc1,-7.98%
2,COc1cc(Cl)c(C)cc1NC(=O)CSc1nnc(CN2CCCC2)o1,50.1%
3,O=C(c1cc(Cl)cc(Cl)c1)N1CCC(=O)N(C(COCc2ccccc2)Cc2ccccc2)CC1 (stereo unspecified),-7.87%
4,COc1ccc(NC(=O)CSc2nnc(-c3cccs3)n2Cc2ccco2)cc1OC,22.9%
5,N#Cc1ccc(S(=O)(=O)NCC(=O)OCC(=O)NCCc2ccccc2)cc1,0.284%
6,Cn1c(=O)c2ccccc2n(CC(=O)Nc2ccc3c(c2)OCCO3)c1=O,0.839%
7,Cc1ccc(NC(=O)CSc2nnc(CNC(=O)c3ccccc3F)o2)cc1,3.58%
8,O=C(Nc1ccccc1F)c1ccc2c(c1)OCO2,3.63%
9,COc1ccc(CCN2C(=O)N(c3ccc(OC)cc3)C(=O)C2CC(=O)Nc2ccc(OC)cc2)cc1 (stereo unspecified),-12.2%
10,COc1cc(C2C(C#N)=C(N)Oc3n[nH]c(-c4ccccn4)c32)cc(OC)c1OC (stereo unspecified),-11.1%
11,O=c1c2cc([N+](=O)[O-])ccc2nc2n1CCC2,12%
12,C/C(CC(=O)NC(C)c1ccccc1)=N\NC(N)=S (stereo unspecified),317% (active)
13,O=C(COC(=O)c1ccccc1O)NCc1ccco1,0.0433%
14,CN(CCO)c1ccc(/C=N/Nc2nncc3ccccc23)cc1,20.6%
15,CC(C)CCNc1nc(N2CCCC2)c2c(c1C#N)CCN(C)C2,-30.6%
16,CCCCn1c(N)c(N(CC(C)C)C(=O)c2cccc(S(=O)(=O)N3CCN(C(C)=O)CC3)c2)c(=O)[nH]c1=O,-9.04%
17,O=C(O)Cc1ccc(NCc2ccccc2Cl)cc1,67.5%
18,COC(=O)c1cc2occc2n1Cc1nc(-c2ccccc2C)oc1C,611% (active)
19,COc1ccc(/C=C(/CC(=O)Nc2ccc(C)cc2)c2nc3ccccc3s2)cc1,7.28%
20,COc1ccc(C)cc1N(C(=O)Cn1nnc(-c2ccc(C)o2)n1)C(C(=O)NC1CCCC1)c1ccncc1 (stereo unspecified),-11.2%
21,Cc1ccc(O)c(CNc2nc3ccccc3n2C)c1,913% (active)
22,COc1ccc(S(=O)(=O)N2CCOC2CNC(=O)C(=O)NCc2ccncc2)cc1OC (stereo unspecified),-3.43%
